This is one part of a sample in which hits are shown more often than they occur.
LmPK inhibitor – LmPK (Leishmania mexicana) enzyme inhibition | actives 0.37% (n = 290,000) | Q27686 | purified LmPK, Kinase-Glo ATP luminescence, 1 h | Potency, µM (series often up to 57.5 µM), hits mostly inhibitors
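0.1 nM LmPK, 0.5 mM PEP, 0.1 mM ADP; 50 mM imidazole pH 7.2, 7 mM MgCl2, 50 mM KCl; 1 h RT. Kinase-Glo luminescence readout, normalized to no-enzyme (full inhibition) and uninhibited wells.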
Sm TGR inh – blocks Schistosoma mansoni thioredoxin glutathione reductase; Q962Y6; purified TGR, DTNB reduction, TNB absorbance 405 nm; Potency, µM (series often up to 114 µM), most hits filed as inhibitors; actives 3% (n = 360,000); also: nearly all actives have a fitted effect of over 60% in size
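Kinetic colorimetric format: TGR-catalysed, NADPH-driven DTNB reduction monitored via TNB absorbance. Enzyme dispensed at 20 nM; compound exposure 15 min at room temperature before reaction start.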
Tb PYK inh – inhibitors of Trypanosoma brucei pyruvate kinase; Potency, µM (top dose mostly 76.8 µM), hits mostly inhibitors; actives 0.12% (n = 410,000); TbPYK enzyme, Kinase-Glo Plus ATP luminescence, 45 min; Q57TT1; also: nearly all actives have a fitted effect of over 50% in size
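TbPYK + substrate in 50 mM TEA pH 7.2, 100 mM KCl, 10 mM MgCl2, 0.05% BSA, 0.01% Tween-20; cpd pinned; ADP 130 uM final; 45 min RT; Kinase-Glo Plus 10 min; luminescence endpoint.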
Shiga inhibitor – blocks Shiga toxin action in Vero cells | Vero cells, Shiga toxin protein synthesis inhibition reporter | inhibition, % at 38.7 µM | actives 9.2% (n = 290,000); in the data active = inhibition mostly above about 28%, no sharp cut-off; inactive = mostly below about 43%
Giardia FBPA inh – inhibitors of Giardia lamblia fructose-1,6-bisphosphate aldolase; AID 2451; A8B2U2; Potency, µM (top dose mostly 59.6 µM), most hits filed as inhibitors; actives 0.71% (n = 290,000); purified Giardia FBPA; also: nearly all actives have a fitted effect of over 55% in size
Target sequence (A8B2U2 whole entry, looked up): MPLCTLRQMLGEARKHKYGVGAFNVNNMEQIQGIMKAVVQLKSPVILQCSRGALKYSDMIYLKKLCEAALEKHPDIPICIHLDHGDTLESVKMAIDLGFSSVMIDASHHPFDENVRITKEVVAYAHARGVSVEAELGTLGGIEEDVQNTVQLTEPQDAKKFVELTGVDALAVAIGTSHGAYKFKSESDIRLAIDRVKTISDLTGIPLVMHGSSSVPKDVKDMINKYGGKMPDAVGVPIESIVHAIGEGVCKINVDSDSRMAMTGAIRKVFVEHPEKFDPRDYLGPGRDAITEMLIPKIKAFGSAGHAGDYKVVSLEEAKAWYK
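Giardia FBPA (40 nM reagent) was preincubated 10 min at RT with compound (up to 57.5 uM final), then substrate plus GAPDH/TPI/NAD/arsenate coupling system with diaphorase/resazurin was added; resorufin fluorescence (525/598 nm) was read after 20 min.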
CHX counter – counter-screen hit for Shiga toxin inhibitors, cycloheximide; cell reporter, cycloheximide protein synthesis inhibition counterscreen; AID 2314; actives 12% (n = 300,000); max response, %; in the data active = max response mostly above about 13%, no sharp cut-off; inactive = mostly below about 14%; also: read at 38.3 µM for the half of the compounds with a filed dose
A number is an active result; . = inactive; ? = inconclusive; / = no result shown; [ ] = dose if it differs, or a comment. Unless noted, calls follow the shape of the dose curve; as a rule, active = well fitted curve in the direction sought with a large enough effect; inconclusive = small, poorly fitted or top-dose-only effect, or another doubt; inactive = no such curve, though single readings can be large; an effect the other way counts as inactive or inconclusive.

SMILES	LmPK inhibitor	Sm TGR inh	Tb PYK inh	Shiga inhibitor	Giardia FBPA inh	CHX counter
O=C(Cc1ccsc1)NNC(=O)c1ccccc1Cl	/	.	.	/	/	/
CC(=O)OCC1=C(C(=O)O)N2C(=O)[C@@H](NC(=O)Cc3cccs3)[C@H]2SC1	.	?	.	.	?	.
O=C(N/N=C/C(Br)=C/c1ccccc1)c1ccccc1[N+](=O)[O-]	.	.	.	.	.	8.7
CCCC(=O)N(C1CC(C)C(C#N)(C#N)C1(C#N)C#N)N(C)C (stereo not drawn)	.	2µM	.	.	.	.
CSc1ccc(NC(=O)C2CCN(c3ncccn3)CC2)cc1	/	.	.	/	/	/
CN1CCN(C2=C(Cl)C(=O)C(c3cnc(N4CCCCC4)s3)=C(Cl)C2=O)CC1	?	.	1µM	.	.	.
CCN(CC)S(=O)(=O)c1cc(C(=O)Nc2cc(C)on2)ccc1Cl	.	.	.	.	/	.
Cc1c(/C=N/Nc2ccc([N+](=O)[O-])cn2)c2ccccc2n1Cc1ccccc1	.	.	.	.	.	20
COc1cccc2cc(C(=O)NCCc3c(C)[nH]c4ccc(Br)cc34)c(=O)oc12	/	.	.	/	/	/
C=CCn1c(=S)[nH]c2scc(-c3ccc(C)o3)c2c1=O	.	35µM	.	.	.	.
CC1=CC(=O)CC(C)(C)C1(O)/C=C/C(C)=C\C(=O)O (stereo not drawn)	/	/	/	/	.	/
C#CCSc1nnc(-c2ccc(OC)cc2)o1	.	.	.	.	.	36.9
COc1cccc(NC(=O)Cn2c(=O)n(Cc3ccc(C(=O)NCc4ccc(C)cc4)cc3)c(=O)c3ccccc32)c1	/	.	.	/	/	/
Fc1ccccc1NC(=S)NCCc1ccccc1	.	?	.	59.4	.	39.0
CCCCN(CC)Cc1c(O)ccc2c(-c3ccccc3)cc(=O)oc12	.	50µM	.	.	.	.
O=C(Nc1ccc2c(c1)C(=O)NC2=O)c1ccccc1	.	.	.	.	.	.
C#Cc1ccc([C@@H]2C=C(C(=O)O)O[C@H](OCc3ccc(CO)cc3)C2)cc1	.	35.5µM	.	.	.	.
COc1ccc(CN(C(=O)c2cc3ccccc3oc2=O)C2CCS(=O)(=O)C2)cc1 (stereo not drawn)	.	.	.	61.9	.	32.0
COc1ccc2c(c1)OC[C@H]1[C@H]2N2C(=O)[C@H](C)NC(=O)[C@@]2(C)[C@H]1c1ccccc1	/	.	.	/	/	/
Nc1ccc(CCc2nc3ccccc3o2)cc1	.	.	.	.	.	28
COc1cc2c(Nc3ccc(Br)cc3F)ncnc2cc1OCC1CCN(C)CC1	/	/	.	/	/	/
COc1cccc(NC(=O)NCCC2=CCCCC2)c1	.	.	.	74	.	19
O=C(N/N=C/c1ccc2cccc(OCc3ccccc3)c2n1)c1ccc(Cl)cc1	.	.	.	61.3	.	31.3
O=C(O)/C=C/c1ccc(O)cc1	/	/	.	/	/	/
O=C(N/N=C/c1ccncc1)c1ccc(COc2cccc3cccnc23)cc1	.	.	.	.	.	.
SMILES	LmPK inhibitor	Sm TGR inh	Tb PYK inh	Shiga inhibitor	Giardia FBPA inh	CHX counter
CN1OC[C@@H]2CN(S(=O)(=O)c3cccc(C(F)(F)F)c3)[C@H](c3ccc(N4CCCCC4)cc3)C[C@@H]21	/	/	.	/	/	/
COc1ccc(-c2nc3c(c4c2C[C@H](c2ccccc2)OC4)CN(S(=O)(=O)c2ccc(C)cc2)CC3)c(C)c1	.[11.5 µM]	/	/	/	.[12.9 µM]	/
COc1ccc(C2=NN(c3nc(-c4ccccc4)c(CC(=O)O)s3)C(c3ccco3)C2)cc1 (stereo not drawn)	.	20µM	.	48	.	18
CC1Cc2ccccc2N1C(=O)CCS(=O)(=O)c1cccs1 (stereo not drawn)	.	?	.	60	.	33
Cc1ccccc1-n1c(-c2ccc3ccccc3n2)n[nH]c1=S	17.8µM	.	?	.	.	.
Cc1cc(C)c(C#N)c(SCc2nnc(-c3ccccc3)o2)n1	.	.	.	92	.	40
CCc1ccc(NC(=O)CC2C(=O)N(c3ccc(F)cc3)C(=O)N2Cc2ccc(F)cc2)cc1 (stereo not drawn)	/	.	.	/	/	/
CCN1C=C(Cc2ccc(F)cc2)C2=C(C1)C(c1ccc(F)cc1)C(C#N)=C(N)O2 (stereo not drawn)	.	?	.	.	?	.
COC(=O)CC1C(=O)NC2CCCCC2N1C(=O)CCl (stereo not drawn)	.	6.3µM	.	.	.	.
O=C(NCc1ccccc1Cl)c1ccc2c(c1)N(Cc1ccccc1)CCS2	/	.	.	/	/	/
CC(C)CCn1c(SCc2c(F)cccc2Cl)nc2ccsc2c1=O	/	.	.	/	/	/
Cc1nc2ncnn2c(C)c1CCC(=O)NCc1ccccc1Cl	/	.	.	/	/	/
O=C(COC(=O)Cc1ccccc1F)Nc1ccc(SC(F)F)cc1	.	.	.	.	.	.
COc1ccc(C(=O)CCN2CCCCCC2)cc1	.	.	.	.	.	.
c1coc(-c2nc3ccccc3nc2-c2ccco2)c1	.	3.5µM	?	.	?	.
O=C(CCN1C(=O)c2ccccc2C1=O)Oc1ccc2ccccc2c1	.	.	.	.	.	.
COC(=O)c1cc(O)c(OCc2ccccc2)c(O)c1	.	.	.	.	.	18
Cc1ccc(Cc2c(C3CCCCC3)nc3cc(C)c(Br)c(C)n23)cc1	/	/	.	/	/	/
Cc1ccc(-c2noc(CN3CCOCC3)n2)cc1	.	.	.	76	/	39
Cc1cc(C(=O)Nc2ccc3c(c2)CCC3)ccc1[N+](=O)[O-]	/	/	.	/	/	/
CN(C)CCNc1oc(COc2ccc(-c3ccccc3)cc2)nc1C#N	.	45µM	.	.	.	.
O=C1C(NS(=O)(=O)c2cccs2)=C(N2CCOCC2)C(=O)c2ccccc21	.	?	.	.	?	.
Cc1ccc(C(=O)NC2CCCCCCC2)c(Cl)c1	.	.	.	/	.	16
O=c1[nH]c2ccccc2nc1-c1ccc(Cl)cc1	.	.	.	52	.	18
O=C(Nc1ccc(C(F)(F)F)cc1)C1(c2cccs2)CCOCC1	/	.	.	/	/	/
SMILES	LmPK inhibitor	Sm TGR inh	Tb PYK inh	Shiga inhibitor	Giardia FBPA inh	CHX counter
C=CC[C@@H](Cc1ccc(F)cc1)C(=O)OC[C@@H]1CCCN1C(=O)[C@H](CC=C)CC(=O)N(CCO)Cc1ccccc1	/	/	.	/	/	/
COc1ccc2cc(C(=O)NCc3ccco3)c(=O)oc2c1	.	.	.	60	.	33
Cc1cnc(NC(=O)c2ccncc2)s1	.	.	.	36.1	.	17.5
COC(=O)c1c(NC(=S)NNC(=O)c2ccc(Cl)s2)sc(C(=O)N(C)C)c1C	.	.	.	.	/	.
C/C(=N\NC(=O)C1(C)CC1(Br)Br)c1cccc(NC(=O)C(C)(C)C)c1 (stereo not drawn)	.	.	.	.	.	.
CCOc1ccc2nc(N3C(=O)C(O)=C(C(=O)c4ccco4)C3c3ccco3)sc2c1 (stereo not drawn)	/	.	.	/	/	/
O=[N+]([O-])c1cccc(-c2nn(-c3ccccc3)cc2CO)c1	.	.	.	.	.	12.1
CCN(CC)c1ccc(/C=C/C(=O)c2ccc(Br)cc2)cc1	.	.	.	.	.	13.5
CCOC(=O)C1=C(Nc2ccc(OC)cc2)C(N)=NC1=N	/	/	.	/	/	/
COc1ccc(C(=O)NNC(=O)C23CC4CC(CC(C4)C2)C3)cc1OC	/	.	.	/	/	/
